We go through 41 compounds from PubChem BioAssay (NCATS).

Records with an inconclusive call do not appear. A call without a number means that no potency is given here. The source made the active and inactive calls. Calls come from the whole dose curve; as a rule, active = well fitted curve in the direction sought with a large enough effect; inconclusive = small, poorly fitted or top-dose-only effect, or another doubt; inactive = no such curve, though single readings can be large; an effect the other way counts as inactive or inconclusive.

The target of assay [1] is Protein phosphatase 1D (Homo sapiens) (UniProt O15297). Briefly: RapidFire Mass Spectrometry qHTS Assay for Modulators of WT P53-Induced Phosphatase 1 (WIP1) (AID 1347424).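 Note: amount of dephosphorylated VEPPL-S-QETFS peptide product formed by WIP1.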 Note: potency is the fitted concentration of half-maximal effect. In short, it runs like this:
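Mass-spectrometric measurement of dephosphorylated peptide after a 5 min room-temperature reaction of 10 nM WIP1 with 2 uM phosphopeptide, following 1 h compound preincubation in 30 mM MgCl2 buffer.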
For orientation: Quantitative high-throughput screening tests each substance at several concentrations.

The target is the same in assay [2]. Description: Rhodamine-PBP qHTS Assay for Modulators of WT P53-Induced Phosphatase 1 (WIP1) (AID 1347425). The gist of the method:
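WIP1 (5 nM final) was preincubated with compound for 1 hour at room temperature. It then dephosphorylated 10 uM VEPPL-pS-QETFS peptide in Tris-HCl pH 7.5 with 30 mM MgCl2. Released Pi was detected by 10 uM Rh-PBP fluorescence (ex 525/em 598 nm) read at 1-min intervals for 11 min, as delta f1 - f0.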

Assay [3] is described as follows: Primary qHTS for inhibitors of La Crosse Virus (LACV) - induced cell death in SH-SY5Y cells (AID 1508616).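 Note: top concentration of the series differs between compounds; higher means more rescue of cells from virus-induced death.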 The gist of the method:
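SH-SY5Y, 6000 cells/well; cpd via pin tool in DMSO; LACV 0.01 MOI; 6 d 37C 5% CO2; ATPLite, 5 min RT; luminescence normalized to ±virus DMSO controls.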

The nature of assay [4]: qHTS for inhibitors of adenylyl cyclases using a fission yeast platform: a pilot screen against the NCATS LOPAC library (AID 1347410). In short, it runs like this:
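S. pombe CHP2027 (AC9-GNAS-PDE4D2) carrying PKA-repressed fbp1-GFP, incubated 18 h at 30C in EMM with LOPAC compounds at up to 57 uM. GFP gain-of-signal read by laser scanning cytometry; DMSO negative control.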

Assay [5] is described as follows: Validation qHTS assay for inhibitors of Activation Induced Cytidine Deaminase (AID): UDG Counterscreen signal (AID 1347427). The gist of the method:
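Fluorescence at 560 nm excitation, 665 nm emission reports UDG signal after 250 mM NaOH (2x) addition and 30 min. Enzymes (AID 1 uM, UDG 2 U/mL, at 4/3x) preincubated 10 min with compound, then 4 h with 4x 250 nM DJC20/DJC23 substrate at room temperature.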

Assay [6] concerns the target Single-stranded DNA cytosine deaminase (Homo sapiens) (UniProt Q9GZX7). Briefly: Validation qHTS assay for inhibitors of Activation Induced Cytidine Deaminase (AID): AID signal (AID 1347429). The gist of the method: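 Steps: dispense AID with UDG; pin-transfer compound up to 114 uM final; add DJC20/DJC23 substrate and hold 4 hr at room temperature; add NaOH, hold 30 min; read FRET signal (540/590 nm).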

In assay [7] the target is Calcium and integrin-binding protein 1 (Homo sapiens) (UniProt Q99828). Description: Validation qHTS for Identification of Calcium Integrin Binding protein 1 (CIB1) Competitor (AID 1508618). The gist of the method: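 Fluorescence polarization with 1 uM CIB1-GST and 100 nM FITC-alphaIIb peptide in HEPES pH 7.4, NaCl, 5 mM CaCl2, Tween20. Compounds at up to 114 uM final, preincubated with protein 15 min; read after 15 min more at RT.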

For assay [8] the target is unchanged. Briefly: Confirmatory qHTS for Identification of Calcium Integrin Binding Protein 1 (CIB1) Competitor (AID 1508617). Note: potency is the fitted concentration of half-maximal effect; nearly all actives have a fitted effect of over 65% in size. In short, it runs like this:
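FP competition: CIB1-GST (1 uM final) in 5 mM HEPES pH 7.4, 125 mM NaCl, 5 mM CaCl2, 0.01% Tween20 preincubated 15 min RT with compounds (up to 114 uM), then FITC-alphaIIb peptide (100 nM), 15 min RT; Ex 480/Em 540.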

Protein phosphatase 1D (Homo sapiens), sequence (O15297 whole entry, looked up): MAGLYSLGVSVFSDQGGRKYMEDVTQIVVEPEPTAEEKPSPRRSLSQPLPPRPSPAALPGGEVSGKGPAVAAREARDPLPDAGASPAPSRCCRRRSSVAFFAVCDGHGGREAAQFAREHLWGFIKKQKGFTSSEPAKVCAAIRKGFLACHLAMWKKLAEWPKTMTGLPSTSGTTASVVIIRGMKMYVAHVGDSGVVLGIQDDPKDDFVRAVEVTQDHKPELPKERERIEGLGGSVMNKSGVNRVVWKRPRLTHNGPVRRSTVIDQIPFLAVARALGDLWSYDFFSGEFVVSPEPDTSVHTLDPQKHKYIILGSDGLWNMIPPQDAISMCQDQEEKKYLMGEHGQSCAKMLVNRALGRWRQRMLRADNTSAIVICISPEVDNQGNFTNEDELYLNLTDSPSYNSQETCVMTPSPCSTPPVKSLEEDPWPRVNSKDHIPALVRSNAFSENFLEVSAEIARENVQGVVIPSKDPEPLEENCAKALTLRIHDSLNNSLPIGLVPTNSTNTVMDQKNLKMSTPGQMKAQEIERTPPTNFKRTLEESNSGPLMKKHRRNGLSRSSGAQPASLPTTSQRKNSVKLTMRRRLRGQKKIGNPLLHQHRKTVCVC
Calcium and integrin-binding protein 1 (Homo sapiens), sequence (Q99828 whole entry, looked up): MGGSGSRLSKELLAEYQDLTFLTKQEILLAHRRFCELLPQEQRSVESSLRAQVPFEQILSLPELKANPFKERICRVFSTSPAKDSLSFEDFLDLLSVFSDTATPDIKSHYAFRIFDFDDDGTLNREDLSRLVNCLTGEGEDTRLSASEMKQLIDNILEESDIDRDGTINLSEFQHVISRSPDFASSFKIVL
Single-stranded DNA cytosine deaminase (Homo sapiens), sequence (Q9GZX7 whole entry, looked up): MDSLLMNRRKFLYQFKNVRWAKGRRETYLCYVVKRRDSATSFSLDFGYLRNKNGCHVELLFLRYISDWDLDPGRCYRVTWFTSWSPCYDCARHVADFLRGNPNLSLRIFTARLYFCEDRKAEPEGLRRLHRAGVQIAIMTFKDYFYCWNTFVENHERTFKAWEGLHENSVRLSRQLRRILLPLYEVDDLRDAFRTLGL

For `CN(CCCN1c2ccccc2CCc2ccccc21)CC(=O)c1ccc(Cl)cc1`, in assay [1], the Potency result is “inactive”. Further, the result in assay [2] and in assay [3] was inactive.

In the case of `O=[N+]([O-])c1ccc(/C=N\O)o1`, in assay [1], the Potency result is “inactive”. Further, the result in assay [2] and in assay [3] was inactive.

Take `CCCN(CCc1cccs1)[C@H]1CCc2c(O)cccc2C1`: in assay [1], the Potency result was “inactive”. Further, the result in assay [2] and in assay [3] was inactive.

With `CCOC(=O)[C@H](CCc1ccccc1)N[C@@H](C)C(=O)N1[C@H](C(=O)O)C[C@H]2CCCC[C@@H]21`, the call in assay [4], in assay [5], in assay [6], in assay [3] and in assay [7] was inactive.

Consider `CC1(COc2ccc(CC3SC(=O)NC3=O)cc2)CCCCC1` (stereo not given), for which, in assay [3], the compound was called inactive.

`CCN(CC)CCNc1ccc(CO)c2sc3ccccc3c(=O)c12`: the Potency entry in assay [1] is “inactive”. In assay [3], the call was inactive.

For `CC1=C(C(=O)O)N2C(=O)[C@@H](NC(=O)[C@H](N)c3ccccc3)[C@H]2SC1`, the Potency result in assay [1] was “inactive”. Further, the outcome in assay [3] was inactive.

For the compound `CCc1oc2ccccc2c1C(=O)c1cc(I)c(O)c(I)c1`, the Potency is 3.55 µM (active) in assay [1] and 35.5 µM (active) in assay [8]. For the same compound, in assay [3], the outcome was inactive.

As to `C[N+]1(C)CCC(=C(c2ccccc2)c2ccccc2)CC1`, in assay [1], the Potency result is “inactive”. In assay [3], the compound was classed as inactive.

As to `CCN(CC)CCOc1ccccc1C(=O)CCc1ccccc1`, in assay [1], the Potency result was “inactive”. Also, the compound was called inactive in assay [3].

With `O=C1C(CCS(=O)c2ccccc2)C(=O)N(c2ccccc2)N1c1ccccc1` (stereo not given), the Potency entry in assay [1] was “inactive”. The call in assay [3] was inactive.

For `C=C1c2cccc(O)c2C(O)=C2C(=O)[C@]3(O)C(O)=C(C(N)=O)C(=O)[C@@H](N(C)C)[C@@H]3[C@@H](O)[C@H]12`, the Potency in assay [1] was 28.2 µM (active). For the same compound, the result in assay [3] was inactive.

Consider `Cc1c(-c2ccccc2)oc2c(C(=O)OCCN3CCCCC3)cccc2c1=O`, for which the Potency entry in assay [1] is “inactive”. Besides, the compound was called inactive in assay [2] and in assay [3].

With `CCc1cc(Cl)c(OC)c(C(=O)NC[C@@H]2CCCN2CC)c1O`, in assay [1], the Potency result is “inactive”. Also, the result in assay [2] and in assay [3] was inactive.

Take `O[C@@H](c1cc(C(F)(F)F)nc2c(C(F)(F)F)cccc12)[C@H]1CCCCN1`: in assay [1], the Potency result was “inactive”. The compound was classed as inactive in assay [3].

With `CCCCCCCCCCCCSCCOCCO`, the Potency entry in assay [1] is “inactive”. Besides, in assay [3], the compound was classed as inactive.

Regarding `CCc1oc2ccccc2c1C(=O)c1cc(Br)c(O)c(Br)c1`, the Potency in assay [1] was 6.31 µM (active). Also, in assay [3], the outcome was inactive.

For `COc1ccc(C(=O)c2ccccc2)c(O)c1`, the Potency entry in assay [1] is “inactive”. In assay [3], the outcome was inactive.

`Oc1c(Cl)cc(Cl)c(Cl)c1Cc1c(O)c(Cl)cc(Cl)c1Cl`: the Potency in assay [1] was 8.91 µM (active). Besides, the outcome in assay [3] was inactive.

With `CC[C@H](c1ccc(O)cc1)[C@@H](CC)c1ccc(O)cc1`, the result in assay [3] was inactive.

On to `N[C@H](C(=O)O)[C@@H](O)c1ccc(O)c(O)c1`, for which the Potency entry in assay [1] is “inactive”. The result in assay [2] and in assay [3] was inactive.

As to `O=S(=O)(O)c1ccc(O)cc1`, the Potency result in assay [1] is “inactive”. Besides, the call in assay [3] was inactive.

As for `Cc1ccccc1OCC(O)CO` (stereo not given), in assay [1], the Potency entry is “inactive”. In addition, the outcome in assay [2] and in assay [3] was inactive.

In the case of `O=C1c2cccc3c2[C@H](CCC3)CN1[C@@H]1CN2CCC1CC2`, the Potency entry in assay [1] is “inactive”. In assay [3], the compound was classed as inactive.

For the compound `CC(CNC1CCCCC1)OC(=O)c1ccccc1` (stereo not given), the Potency entry in assay [1] is “inactive”. For the same compound, the result in assay [2] and in assay [3] was inactive.

Turning to `O=C1OC2(c3ccccc31)c1cc(Br)c(O)c(Br)c1Oc1c2cc(Br)c(O)c1Br`, the compound was called inactive in assay [3].

In the case of `CCN1/C(=C/C=C/c2sc3ccccc3[n+]2CC)Sc2ccccc21`, the result in assay [2] and in assay [3] was inactive.

Regarding `COc1ccc(CN(CCN(C)C)c2ncccn2)cc1`, the Potency result in assay [1] is “inactive”. The compound was classed as inactive in assay [3].

Consider `O=C(O)CCNC(=O)c1ccccc1`, for which, in assay [1], the Potency result was “inactive”. Also, the compound was classed as inactive in assay [3].

In the case of `CC(=O)OCC1=C(C(=O)O)N2C(=O)[C@@H](NC(=O)CSc3ccncc3)[C@H]2SC1`, the outcome in assay [2] and in assay [3] was inactive.

For the compound `COc1cc(N)c(Cl)cc1C(=O)NC1CCN(Cc2ccccc2)CC1`, the Potency entry in assay [1] was “inactive”. For the same compound, the call in assay [3] was inactive.

As to `NC(N)=NN=C(/C=C/c1ccc([N+](=O)[O-])o1)/C=C/c1ccc([N+](=O)[O-])o1`, in assay [3], the compound was called inactive.

Turning to `CC(=O)NC(=O)c1ccccc1O`, the Potency result in assay [1] is “inactive”. The outcome in assay [2] and in assay [3] was inactive.

Turning to `O=C(Nc1ncc([N+](=O)[O-])s1)c1cccs1`, the call in assay [3] was inactive.

In the case of `NC(=O)C1(N2CCCCC2)CCN(CCCC(=O)c2ccc(F)cc2)CC1`, the Potency result in assay [1] is “inactive”. Besides, the outcome in assay [2] and in assay [3] was inactive.

For the compound `CCCCCCCCCCCCCC[N+](C)(C)Cc1ccccc1`, the Potency result in assay [1] was “inactive”. The result in assay [2] and in assay [3] was inactive.

Take `C#C[C@]1(OC(C)=O)CC[C@H]2[C@@H]3CCC4=C/C(=N/O)CC[C@@H]4[C@H]3CC[C@@]21CC`: the outcome in assay [2] and in assay [3] was inactive.

In the case of `CC(=O)O[C@]1(C(C)=O)CC[C@H]2[C@@H]3C=C(Cl)C4=CC(=O)CC[C@]4(C)[C@H]3CC[C@@]21C`, the Potency result in assay [1] was “inactive”. Also, the compound was called inactive in assay [2] and in assay [3].

As to `Oc1ccc(Cl)cc1Cc1cc(Cl)ccc1O`, the Potency was 22.4 µM (active) in assay [1] and 44.7 µM (active) in assay [8]. Moreover, the outcome in assay [3] was inactive.

For `O=C(NCCc1c[nH]c2ccccc12)c1cccnc1`, in assay [1], the Potency result was “inactive”. The compound was classed as inactive in assay [3].

In the case of `O=C(Nc1cccc(C2=NCCN2)c1)Nc1cccc(C2=NCCN2)c1`, the Potency entry in assay [1] is “inactive”. The call in assay [2] and in assay [3] was inactive.
